# The whole screen tested about 310,000 compounds, of which about 11,000 (3.5%) were called active. Roughly 8% stayed inconclusive and do not appear here. The entries come from a sample that favours actives as a whole. A number with no mark means an inactive call. Calls come from the whole dose curve; as a rule, active = well fitted inhibition curve with a large enough effect; inconclusive = small, poorly fitted or top-dose-only effect, or effect the other way; inactive = flat fitted curve, though single readings scatter.
# Test: VP16 counterscreen qHTS for inhibitors of ROR gamma transcriptional activity;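 note: Gal4-VP16 expression switched on by copper sulfate through the metallothionein promoter; nearly all actives have a fitted effect of over 50% in size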
# Details: Drosophila S2 Gal4-VP16 UAS-luciferase, luminescence, 20 h; series mostly up to 53.6 µM; activity, negative = inhibition: at the top concentration
# % is set by controls: 0 for no effect and ±100 for the full control effect; potency is the fitted concentration of half-maximal effect.
Structure (SMILES),"activity, negative = inhibition [%]",Potency
Cc1ccc(-c2cc(C(=O)N/N=C/C=C/c3ccccc3)n[nH]2)o1,,20 µM (active)
COc1cccc(C(=O)Nc2ccc(N3CCN(C(=O)c4ccco4)CC3)cc2)c1,0.603,
Cc1cc(NC(=O)CCN2CCN(Cc3ccccc3)CC2)ccc1Br,-8.54,
CCN1CCc2c(C#N)c(NCc3ccccc3)nc(NCCO)c2C1,3.4,
CCOc1ccc(S(=O)(=O)N2CCCC(C(=O)N3CCC(C(N)=O)CC3)C2)cc1Cl (stereo not given),6.23,
Cc1ccc(OCC(=O)Nc2ccc(N3CCN(C(=O)c4ccco4)CC3)cc2)c(C)c1,0.609,
O=C(NC(=S)Nc1ccccc1N1CCCCC1)c1ccc(F)cc1,,6.31 µM (active)
CCc1cccc(CC)c1NC(=S)NCc1ccc2[nH]c(C)cc2c1,,11.2 µM (active)
COc1ccc(-c2cc(C(=O)N3CCN(Cc4ccc5c(c4)OCO5)CC3)on2)cc1OC,-0.461,
CSCCC(NS(=O)(=O)c1ccc(C)cc1)C(=O)NCCc1c[nH]c2ccccc12 (stereo not given),8.21,
COc1cc(/C=N/NC(=O)c2cccnc2)ccc1OC(=O)c1cccc(Br)c1,-17.9,
CC1COc2ccccc2N1C(=O)c1ccc(F)cc1 (stereo not given),8.51,
CCN(CC)c1ccc(/C=N/Nc2nc(C)cc(=O)[nH]2)cc1,-3.48,
C=CCn1c(SCC(=O)NC23CC4CC(CC(C4)C2)C3)nc(O)cc1=O,-4.61,
CN(C)S(=O)(=O)c1cccc(C(=O)OCC(=O)N2CCCC2=O)c1,-3.49,
O=C(CCC(=O)Nc1ccccc1)N/N=C/c1ccccc1F,19,
CCSc1nsc(NC(=O)Nc2ccccc2OC)n1,24.6,
O=C(Nc1cccc(Cl)c1)Nc1nnc(-c2ccccc2)o1,-17.2,
Cc1ccc(OCC(=O)Nc2ccc(S(=O)(=O)Nc3ccccn3)cc2)cc1,-4.48,
O=C(/C=C/c1ccc(F)cc1)NC(=S)NNC(=O)c1cccnc1,,10 µM (active)
OC(CNCCc1ccc(Cl)cc1Cl)COc1ccccc1 (stereo not given),-1.98,
Cc1cc(C)n(-c2nc(SCC(=O)N3CCCC3)c3c4c(sc3n2)CCCC4)n1,,10 µM (active)

Structure (SMILES),"activity, negative = inhibition [%]",Potency
CC(C)(C)c1nnc(N/N=C/c2ccc(O)cc2)n(N)c1=O,,2.24 µM (active)
CCCCCN(C(=O)CCC(=O)OCC(=O)NCc1ccc(OC)cc1)c1c(N)n(CCCC)c(=O)[nH]c1=O,-1.25,
Cc1ccc(OCC(=O)Nc2ccc3oc(=O)ccc3c2)cc1C,6.56,
COc1ccc(C2CC(c3ccc(C)cc3)Nc3ncnn32)cc1 (stereo not given),5.33,
Cc1ccc(C(=O)c2coc3ccc(O)c(CN(C)C)c23)cc1,-13.4,
CC1=CC(C)(C)Nc2ccc(OC(=O)CN3C(=O)C4CCCCC4C3=O)cc21 (stereo not given),,7.94 µM (active)
O=C(NCCNc1ccccc1[N+](=O)[O-])c1ccccc1F,-4.92,
CCc1ccc(C(=O)NC(=S)Nc2ccccc2N2CCOCC2)cc1,,3.16 µM (active)
O=[N+]([O-])/C=C/c1ccc2c(ccn2Cc2ccccc2)c1,,11.2 µM (active)
COc1ccc(C(=O)NNC(=S)NC(=O)c2ccccc2)cc1,,8.91 µM (active)
CC1CCC(NC(=O)CN(C)S(=O)(=O)c2ccc3c(c2)c(=O)n(C)c(=O)n3C)CC1 (stereo not given),-7.19,
O=C(NCCCN1CCOCC1)c1cc(-c2ccccc2F)no1,-7.28,
CCc1ccc2c(c1)C(c1ccc([N+](=O)[O-])cc1)=NNC(c1ccccc1)=N2,20.7,
COc1cccc(NC(=O)N2C3CCCC2CC(NC(C)=O)C3)c1 (stereo not given),0.59,
COc1ccc(N(C(=O)c2cccnc2)S(=O)(=O)c2ccc(OC)c(OC)c2)cc1,-4.37,
O=C(NCCOc1ccccc1)c1ccccc1,-6.87,
COc1ccc(C(=O)N2CCCC(C(=O)c3ccccc3OC)C2)cc1OC (stereo not given),2.57,
Cc1c(CCC(=O)N[C@@H](CC(C)C)C(=O)O)c(=O)oc2c(C)c3oc4c(c3cc12)CCCC4,-3.84,
CCOc1cc(/C=C/c2nc3ccccc3c(=O)[nH]2)cc(Br)c1OC,-2.15,
Cc1cccn2c(=O)c3cc(C(=O)NCC4CCCO4)c(=N)n(Cc4ccc(F)cc4)c3nc12 (stereo not given),-5.22,
CC(C)c1ccc2c([Si](C)(C)C)c3c(nc2c1)-c1cccc(=O)n1C3,4.7,
CCCCC(C(=O)NC(C)(C)C)N(Cc1ccccc1)C(=O)c1snc(C(N)=O)c1N (stereo not given),12.3,

Structure (SMILES),"activity, negative = inhibition [%]",Potency
Cc1cccc(CS(=O)(=O)c2ncc(Cl)c(C(=O)Nc3ccc(F)cc3)n2)c1,,3.16 µM (active)
COc1ccc(C(=O)NCCn2nc(C)cc2C)cc1OC1CCN(C(C)=O)CC1,2.18,
CCOC(=O)C1(CCOc2ccccc2)CCN(Cc2ccc(C#CCCO)cc2)CC1,-12.6,
OCCNc1nc2ccccc2n1-c1ncnc2sc3c(c12)CCC3,,10 µM (active)
COc1ccccc1C(=O)NC(CCSC)C(=O)NNC(=O)c1csc(N2CCOCC2)n1 (stereo not given),1.56,
CCOC(=O)c1c(C)nc(-c2ccccc2)nc1NC(=O)C(C)C,17,
CN(C)S(=O)(=O)c1cccc(NC(=S)NCc2ccc3c(c2)OCO3)c1,0.712,
COc1ccc(Cc2nc(-c3ccccn3)no2)cc1OC,-24.4,
Cc1ccc(S(=O)(=O)Oc2ccc(/C=N/NC(=O)c3ccncc3)cc2)cc1,6.78,
O=C(NNS(=O)(=O)c1ccc(F)cc1)C1CCCCC1,8.02,
O=C(NNS(=O)(=O)c1ccc(F)cc1)c1ccc([N+](=O)[O-])cc1Cl,2.59,
O=C(Oc1ccc(-c2nc(-c3ccccn3)no2)cc1)c1ccccc1,,6.31 µM (active)
O=C(CN1CCN(Cc2ccccc2)CC1)Nc1ccc(F)c(F)c1,2.62,
COc1ccc(-n2c(=O)[nH]c3cc(C(=O)NCCc4ccc(OC)c(OC)c4)ccc3c2=O)c(OC)c1,-6.3,
O=C(Nc1ccc(S(=O)(=O)N2CCCCCC2)cc1)c1c(F)cccc1F,-14.4,
COc1cc(NC(=O)CSc2ccc(-c3cccnc3)nn2)cc(OC)c1,-0.546,
COc1cc(NC(=O)C2=C(C)OCCS2)c(Cl)cc1C(=O)NCCN1CCN(C)CC1,-7.6,
CN(Cc1ccccc1)C(=O)C(=O)c1cn(CC(=O)N2CCCC2)c2ccccc12,-8.1,
COc1ccccc1N(CC(=O)N/N=C(\C)c1ccccc1O)S(=O)(=O)c1ccc(C)cc1,,0.708 µM (active)
CCNC(=S)N1CCN(C(=O)c2ccco2)CC1,-4.45,
CCOC(=O)c1ccc(NC(=O)C2CC(=O)Nc3nc4ccccc4n32)cc1 (stereo not given),2.42,
